# Compounds with a hit are over-represented: about 3% of the library has one in this group of screens.
# TNF death inh = inhibitors of TNF-alpha triggered necroptosis, primary screen, cell-based, Jurkat FADD-/-, single concentration. activation (protection from cell death), % at 10 µM. actives 0.068% (n = 220,000). Jurkat FADD-/- TNF necroptosis rescue, ATP luminescence, 24 h; 0 = TNF only, 100 = no-TNF cells. AID 463075, 2010;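 active = activation, meaning protection from cell death, of at least 50% relative to plate controls; inactive = activation below 50%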;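 also: necroptosis triggered by 40 ng/mL TNF-alpha added together with compound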
# L929 necroptosis = inhibitors of zVAD-triggered necroptosis, primary screen, L929 cells; AID 1377, 2008; viability rescue, % at 10 µM; L929 zVAD necroptosis rescue, ATP luminescence, 24 h; with zVAD 60 µM; actives 0.38% (n = 220,000);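 active = activation, scaled between plate controls, above about 75%, limit read from the data; inactive = activation under that limit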;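 also: 0% = zVAD with DMSO and 100% = DMSO alone without zVAD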
# 14-3-3 Bad inh = inhibitors of 14-3-3 zeta/Bad binding, primary screen, biochemical, TR-FRET, bovine 14-3-3 zeta; actives 0.71% (n = 220,000); TR-FRET 14-3-3zeta/Dy647-pBad peptide displacement, 1 h; 14-3-3 protein zeta/delta (Bos taurus), P63103; inhibition, % at 21.7 µM;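 active = inhibition above about 70%, limit read from the data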;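 also: 0% = full 14-3-3 plus peptide FRET controls and 100% = background without 14-3-3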
# Target sequence (P63103 whole entry, looked up): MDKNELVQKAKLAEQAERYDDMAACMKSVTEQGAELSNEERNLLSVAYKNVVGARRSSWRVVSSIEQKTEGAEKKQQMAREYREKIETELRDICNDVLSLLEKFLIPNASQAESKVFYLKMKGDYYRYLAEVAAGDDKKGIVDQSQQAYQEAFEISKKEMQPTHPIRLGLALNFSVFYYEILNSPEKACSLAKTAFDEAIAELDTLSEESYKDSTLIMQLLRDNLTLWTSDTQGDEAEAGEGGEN
# Efa HMGR inh = inhibitors of E. faecalis class II HMGR, primary screen, biochemical, Enterococcus faecalis; purified E. faecalis HMGR, NADPH absorbance 340 nm kinetic; inhibition, % at 10 µM; actives 0.41% (n = 190,000); AID 1066, 2008;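 active = inhibition above a set limit, the median over all tested compounds plus 3 SD, cut at about 9.5% in these data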;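 also: enzyme runs in reverse so mevalonate oxidation gives rising NADPH absorbance; 0% = complete reaction with DMSO and 100% = background rate lacking mevalonate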
# Calpain2 inh = inhibitors of pig calpain II, primary screen, biochemical, fluorogenic peptide substrate, 1536-well | purified calpain II, 30 min | inhibition, % at 16 µM | actives 0.37% (n = 220,000) | AID 1236, 2008;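 active = inhibition above about 50%, limit read from the data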
# ROMK mod = ROMK potassium channel modulators, primary screen, cell-based, thallium flux, MLSMR library; AID 1918, 2009; B-score at 10 µM; ATP-sensitive inward rectifier potassium channel 1 (Homo sapiens), P48048; actives 2% (n = 130,000); Tet-inducible ROMK, thallium flux fluorescence; actives lie on both sides;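 active = signal ratio slope over the read window, or its plate-corrected B-score, at least 3 SD from the plate mean, either direction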;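 also: B-score of the F/F0 ratio slope over 7 to 12 s after thallium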
# Target sequence (P48048 whole entry, looked up): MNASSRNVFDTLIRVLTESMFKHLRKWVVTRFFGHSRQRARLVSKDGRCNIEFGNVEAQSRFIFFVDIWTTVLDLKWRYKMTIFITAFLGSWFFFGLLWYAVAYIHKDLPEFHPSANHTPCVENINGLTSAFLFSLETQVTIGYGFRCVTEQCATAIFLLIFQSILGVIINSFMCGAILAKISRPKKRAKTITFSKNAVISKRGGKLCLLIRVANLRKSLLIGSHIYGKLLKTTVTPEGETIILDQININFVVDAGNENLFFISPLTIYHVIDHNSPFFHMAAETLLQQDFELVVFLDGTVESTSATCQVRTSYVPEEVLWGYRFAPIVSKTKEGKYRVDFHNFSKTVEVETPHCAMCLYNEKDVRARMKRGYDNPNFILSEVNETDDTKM
# zVAD death conf = inhibitors of zVAD-triggered necroptosis in L929, confirmation, L929 cells, duplicate runs; shares compounds with L929 necroptosis; L929 zVAD-induced necroptosis rescue, ATP luminescence, 24 h; activation (protection from necroptosis), % at 10 µM; actives 16% (n = 760);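 active = mean protection from necroptosis of at least 50% over duplicate tests; inactive = mean protection below 50%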;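 also: 0% = cells with zVAD alone and 100% = vehicle cells without zVAD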
# * = called active by the depositor; i = inactive; . = no result shown; ! = a repeat was not active.
SMILES,TNF death inh,L929 necroptosis,14-3-3 Bad inh,Efa HMGR inh,Calpain2 inh,ROMK mod,zVAD death conf
COc1ccc(C(=O)COC(=O)c2ccc(OC)c(OC)c2)cc1OC,2.8,2.1,3.0,0.3,-35.9,.,.
COc1ccc(Nc2nnc(-c3ccc(O)cc3)c3ccccc23)cc1C(N)=O,-1.7,81.7*,-7.8,-2.1,23.9,-0.263,6.8
Cc1ccnc(NC(=O)Nc2cccc(F)c2)c1,7.4,92.0*,0.3,-3.4,30.2,.,32.4
C(=N/Nc1nccs1)/c1cccnc1,6.8,78.1*,-15.5,-0.1,5.7,1.69,3.5
CCc1ccc(NC(=O)Nc2ccc3c(c2)N(C)C(=O)CS3)cc1,-2.1,99.1*,3.8,-2.1,-43.9,.,47.1
CC(C)(C)c1cc(NC(=O)Nc2ccc(Cl)cc2Cl)no1,3.4,54.0,4.0,.,-5.7,-0.639,.
COCCCN(CCC#N)C(=O)c1c(-c2c(Cl)cccc2Cl)noc1C,2.4,-1.0,-7.6,.,-12.3,.,.
O=C(Nc1cccc(Cl)c1)Nc1nccs1,11.3,81.6*!,1.2,-5.6,-10.9,0.0445,10.6
Nc1ccc(Nc2nc(-c3cc4ccccc4oc3=O)cs2)cc1,-5.9,79.9*,5.8,-1.2,-36.1,0.202,3.7
O=C(Cc1ccc([N+](=O)[O-])cc1)N1CCCCCC1,4.9,0.3,-4.2,0.0,4.3,-0.941,.
COc1ccc(-c2nc(CC(=O)O)cs2)cc1,0.1,-0.2,0.3,0.4,-14.3,-0.977,.
O=C(NC1CCCCC1)C(c1cc2c(cc1[N+](=O)[O-])OCO2)N1CCCCC1 (centres undefined),0.5,.,-7.8,-4.9,-13.2,-1.49,.
Cc1ccc(NC(=O)n2ccc(-c3ccc(-n4ccnc4)cc3)n2)cc1,14.2,82.1*,-14.8,-1.5,-17.3,0.0997,49.8
O=C(Nc1cccc(Cl)c1)Nc1cc(S(=O)(=O)N2CCCCC2)ccc1Cl,-2.2,17.9,10.2,-4.5,-66.1,.,.
COC(=O)CCC(=O)NC(=S)Nc1ccc(S(=O)(=O)Nc2cc(OC)nc(OC)n2)cc1,0.2,0.0,-0.6,-0.7,17.0,-0.0361,.
COc1ccccc1NC(=O)CC1C(=O)Nc2ccccc2N1C(=O)c1ccccc1 (centres undefined),-0.1,3.1,8.4,-4.3,10.3,0.0543,.
NC(=O)c1ccc(-c2ncc(-c3ccccc3)o2)cc1,-5.3,78.6*,-4.3,-4.0,i,.,63.0*
Cc1cccc(NC(=O)Nc2cc(C)cc(C)n2)c1,-0.3,75.5*,0.4,-2.1,21.9,-0.21,2.6
C=CCSc1nnc(-c2ccc([N+](=O)[O-])cc2)o1,-0.6,0.5,17.5,-3.9,47.4,-0.0466,.
CC(=O)Oc1cc2oc(=O)c3c(c2cc1Cl)CCC3,-0.5,-0.7,12.6,3.9,i,.,.
CC(C)(C)c1ccc(-n2nc(C#N)c(Cl)cc2=O)cc1,-16.9,6.4,-1.9,0.6,-17.9,-0.011,.
CC(c1ccccc1)N1C(=O)c2ccccc2C1O (centres undefined),3.2,0.3,-8.8,4.0,4.0,.,.
CN1CCN(c2ccc(-c3ccnn3C(=O)Nc3ccccc3)cc2)CC1,8.6,83.6*,0.5,4.3,-7.8,-1.13,29.5
C(=N\Nc1nc2ccccc2[nH]1)/c1ccc2c(c1)OCO2,18.8,79.2*,-7.7,-3.3,26.2,0.59,8.9
COc1ccc(NC(C)=O)cc1NC(C)C(=O)Nc1cccc2ccccc12 (centres undefined),-0.9,-0.9,-2.3,-5.8,6.0,1.6,.
SMILES,TNF death inh,L929 necroptosis,14-3-3 Bad inh,Efa HMGR inh,Calpain2 inh,ROMK mod,zVAD death conf
CC(C)(C)c1nc(NC(=O)Nc2ccccc2)sc1Br,-0.5,83.5*,-6.0,2.7,21.2,0.166,3.1
Cc1nc(CC(=O)N/N=C/c2ccc(OCC(=O)O)cc2)cs1,1.8,-0.1,12.7,.,19.6,.,.
O=C(NCc1cccs1)C1CC(c2ccccc2O)=NO1 (centres undefined),-6.7,0.8,-20.7,0.2,-68.6,.,.
Oc1ccc(Nc2nnc(-c3ccc(O)cc3)c3ccccc23)cc1,-2.0,80.7*,-21.1,-2.1,-20.4,0.512,1.3
C(=N\Nc1nc2ccccc2[nH]1)/c1ccncc1,30.4,78.0*,-12.2,6.4,29.9,0.0418,50.9*
COc1cccc(C(=O)N2CCN(C3CCN(Cc4ccccc4)CC3)CC2)c1OC,1.1,0.3,22.9,.,2.2,.,.
O=C(c1ccc(F)cc1)n1ccc(-c2cnc(-c3ccccc3)s2)n1,5.8,83.2*,12.9,-6.8,-164.8,-0.0781,-0.5
C/C(=N\OCC(=O)Nc1ccc2c(c1)OCCO2)c1ccc2c(c1)OCCO2,0.7,85.5*,-17.7,2.0,24.9,.,4.2
Cc1cc(C(=O)COC(=O)c2ccc(O)cc2)c(C)n1Cc1ccco1,-1.9,75.3*,-11.0,-1.4,-14.0,0.0124,2.2
CCOCCCNC(=O)C(c1ccc(Cl)cc1)N(Cc1cccs1)C(=O)CNC(C)=O (centres undefined),-0.1,.,1.3,-2.2,15.9,0.0384,.
COC(=O)c1ccc(NC(=O)Nc2ccc(OC)c(OC)c2)cc1,1.2,82.5*,0.1,-6.8,-4.6,0.0336,0.8
Cc1onc(-c2c(Cl)cccc2Cl)c1C(=O)NCCc1ccc(S(N)(=O)=O)cc1,0.0,0.7,-4.8,-0.7,12.4,0.255,.
Cc1ccc(OCCn2c(CCCO)nc3ccccc32)cc1,1.5,-0.5,-1.2,-9.7,1.1,-1.04,.
O=C(/C=C/c1ccc2ccccc2n1)N1CCN(S(=O)(=O)c2ccc(F)cc2)CC1,4.6,27.6,0.5,.,-11.8,.,.
CCN(CC)Cc1cc2[nH]c3c4ccc(Cl)cc4ncc3c2cc1OC,-28.6,80.9*,8.7,.,-32.5,.,73.1*
O=C(NCCN1CCCC1)c1ccc2c(=O)n(CCc3ccccc3)c(=O)[nH]c2c1,-1.7,91.0*,1.1,2.1,-82.5,.,6.3
CC1CCC2(CC1)NC(=O)N(CC(=O)c1cn(CCC#N)c3ccccc13)C2=O (centres undefined),5.8,0.5,1.6,.,37.6,.,.
